Results filed as inconclusive are left out. The source made the active and inactive calls. Calls come from the whole dose curve; as a rule, active = well fitted curve in the direction sought with a large enough effect; inconclusive = small, poorly fitted or top-dose-only effect, or another doubt; inactive = no such curve, though single readings can be large; an effect the other way counts as inactive or inconclusive.

Drawing on PubChem BioAssay (NCATS), this text covers Potency for 18 compounds.

A short description of test [1]: qHTS of pediatric cancer cell lines to identify multiple opportunities for drug repurposing: Primary screen for OHS-50 cells (AID 1347103). Note: nearly all actives have a fitted effect of over 40% in size. Note: potency is the fitted concentration of half-maximal effect. The procedure, abridged:
(§1)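 Cells (500-1,000/well) rested 5 h, then received compounds for 48 h; metabolically active cells were measured by CellTiter-Glo luminescence. Final concentrations spanned up to 46 µM (MIPE, 11-point) or 0.59 nM-46 µM (NPC, 8-point) in primary screens, 11-point in follow-ups.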

Test [2] in a line: qHTS of pediatric cancer cell lines to identify multiple opportunities for drug repurposing: Primary screen for RD cells (AID 1347104). Note: nearly all actives have a fitted effect of over 55% in size. Note: potency is the fitted concentration of half-maximal effect. The procedure, abridged:
(§2)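 Primary screen of approved and investigational compounds on cells in growth media at 37 degrees C, 5% CO2. MIPE set at 11-point and NPC set at 8-point dilutions; viability scored by ATP-based luminescence at 48 hours.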
Background: Quantitative high-throughput screening tests each substance at several concentrations.

A short description of test [3]: qHTS of pediatric cancer cell lines to identify multiple opportunities for drug repurposing: Primary screen for MG 63 (6-TG R) cells (AID 1347105). Note: nearly all actives have a fitted effect of over 50% in size. Note: potency is the fitted concentration of half-maximal effect. In a few lines:
as §2

The nature of test [4]: qHTS of pediatric cancer cell lines to identify multiple opportunities for drug repurposing: Primary screen for control Hh wild type fibroblast cells (AID 1347106).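 Note: series mostly up to about 46 µM; a drop in luminescence marks cytotoxicity and a rise apparent proliferation; nearly all actives have a fitted effect of over 55% in size.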 In a few lines: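 Viability after 48 h compound treatment at 37C, 500-1,000 cells/well, read as ATP luminescence with CellTiter-Glo. Primary screens used 11-point (MIPE, 0.78 nM-46 µM) or 8-point (NPC, 0.59 nM-46 µM) final concentrations; follow-up screens used 11-point dilutions.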

Test [5] in a line: qHTS of pediatric cancer cell lines to identify multiple opportunities for drug repurposing: Primary screen for Rh41 cells (AID 1347108). Note: nearly all actives have a fitted effect of over 70% in size. Note: potency is the fitted concentration of half-maximal effect. The procedure, abridged:
as §2

A short description of test [6]: qHTS of pediatric cancer cell lines to identify multiple opportunities for drug repurposing: Primary screen for Rh30 cells (AID 1347107). Note: series mostly up to about 46 µM; nearly all actives have a fitted effect of over 75% in size. In a few lines:
as §1

The nature of test [7]: qHTS of pediatric cancer cell lines to identify multiple opportunities for drug repurposing: Confirmatory screen for A673 cells (AID 1347110).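 Note: cells exposed to compound for 48 h before the viability read; nearly all actives have a fitted effect of over 65% in size.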 Note: potency is the fitted concentration of half-maximal effect. The procedure, abridged:
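Forty-eight-hour viability assay. Follow-up compounds ran at 11-point dilutions; positive control bortezomib at 2.3 uM final, neutral control DMSO.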

A short description of test [8]: qHTS of pediatric cancer cell lines to identify multiple opportunities for drug repurposing: Confirmatory screen for LAN-5 cells (AID 1347113). Note: nearly all actives have a fitted effect of over 65% in size. Note: potency is the fitted concentration of half-maximal effect. The procedure, abridged: as §1
Test [9] in a line: qHTS of pediatric cancer cell lines to identify multiple opportunities for drug repurposing: Confirmatory screen for DAOY cells (AID 1347114). Note: nearly all actives have a fitted effect of over 65% in size. In a few lines:
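Viability measured as metabolically active cells via CellTiter-Glo luminescence following 48 hours of compound exposure, 11-point dilutions in confirmatory testing. 500-1,000 cells/well plated 5 hours before dosing; controls were DMSO and 2.3 µM bortezomib.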

Test [10] is described as follows: qHTS of pediatric cancer cell lines to identify multiple opportunities for drug repurposing: Confirmatory screen for NB-EBc1 cells (AID 1347115).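 Note: cells exposed to compound for 48 h before the viability read; nearly all actives have a fitted effect of over 45% in size.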 Note: potency is the fitted concentration of half-maximal effect. The procedure, abridged:
as §1

Test [11] can be described thus: qHTS of pediatric cancer cell lines to identify multiple opportunities for drug repurposing: Confirmatory screen for control Hh wild type fibroblast cells (AID 1347121). Note: nearly all actives have a fitted effect of over 70% in size. In a few lines:
as §1

Test [12] can be described thus: qHTS of pediatric cancer cell lines to identify multiple opportunities for drug repurposing: Confirmatory screen for U-2 OS cells (AID 1347122). Note: nearly all actives have a fitted effect of over 65% in size. The procedure, abridged: as §1
Test [13] can be described thus: qHTS of pediatric cancer cell lines to identify multiple opportunities for drug repurposing: Confirmatory screen for Rh41 cells (AID 1347123).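 Note: 48 h compound exposure; nearly all actives have a fitted effect of over 60% in size.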 Note: potency is the fitted concentration of half-maximal effect. In a few lines:
as §1

Test [14] can be described thus: qHTS of pediatric cancer cell lines to identify multiple opportunities for drug repurposing: Confirmatory screen for Rh18 cells (AID 1347125). Note: nearly all actives have a fitted effect of over 55% in size. Note: potency is the fitted concentration of half-maximal effect. The procedure, abridged: as §1
Test [15] can be described thus: qHTS of pediatric cancer cell lines to identify multiple opportunities for drug repurposing: Confirmatory screen for NB1643 cells (AID 1347109). Note: nearly all actives have a fitted effect of over 45% in size. Note: potency is the fitted concentration of half-maximal effect. In a few lines: as §1
A short description of test [16]: qHTS of pediatric cancer cell lines to identify multiple opportunities for drug repurposing: Confirmatory screen for Saos-2 cells (AID 1347127). Note: nearly all actives have a fitted effect of over 60% in size. Note: potency is the fitted concentration of half-maximal effect. In a few lines:
as §1

The nature of test [17]: qHTS of pediatric cancer cell lines to identify multiple opportunities for drug repurposing: Confirmatory screen for SK-N-MC cells (AID 1347111).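 Note: cells exposed to compound for 48 h before the readout; nearly all actives have a fitted effect of over 70% in size.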 Note: potency is the fitted concentration of half-maximal effect. In a few lines: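 Seed 500-1,000 cells/well; rest 5 h at 37 degrees C. Pin-transfer compounds, 11-point titration. Incubate 48 h. Add CellTiter-Glo, 15 min RT, read luminescence.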
A short description of test [18]: qHTS of pediatric cancer cell lines to identify multiple opportunities for drug repurposing: Confirmatory screen for RD cells (AID 1347124). Note: potency is the fitted concentration of half-maximal effect. The procedure, abridged:
as §1

Test [19] is described as follows: qHTS of pediatric cancer cell lines to identify multiple opportunities for drug repurposing: Confirmatory screen for Rh30 cells (AID 1347126). Note: nearly all actives have a fitted effect of over 55% in size. Note: potency is the fitted concentration of half-maximal effect. In a few lines: as §1
The nature of test [20]: qHTS of pediatric cancer cell lines to identify multiple opportunities for drug repurposing: Confirmatory screen for MG 63 (6-TG R) cells (AID 1347119). Note: nearly all actives have a fitted effect of over 55% in size. Note: potency is the fitted concentration of half-maximal effect. In a few lines: as §1

With `CCCCOC(=O)CCCCCCCCC(=O)OCCCC`, the Potency result in test [1], in test [2], in test [3], in test [4] and in test [5] was “inactive” in each case.

Consider `COc1cc(/C=C/C(N)=O)cc(OC)c1OC`, for which the Potency entry in [1], in test [2], in test [3], in test [4], in test [6] and in [5] was “inactive” each time. Further, the Potency entry in test [7], in [8], in [9], in [10], in [11] and in test [12] was “inactive” in each case. Also, the Potency entry in test [13] and in test [14] was “inactive” each time.

Regarding `COc1ccc(CCC(C)=O)cc1`, the Potency entry in test [1], in test [2], in test [3], in test [4] and in test [5] was “inactive” in each case.

For the compound `CCN(CC)CC(=O)OCC(=O)[C@@]1(O)CC[C@H]2[C@@H]3CCC4=CC(=O)CC[C@]4(C)[C@H]3[C@@H](O)C[C@@]21C`, the Potency result in [1], in [2], in [3], in test [4], in test [5] and in test [15] was “inactive” throughout. The Potency result in [7], in test [9], in [10], in test [11], in [12] and in test [13] was “inactive” in each case. Further, the Potency result in [14] and in test [16] was “inactive” in each case.

`COc1cc2c(cc1OC)CN(C(=O)[C@H](C)N[C@@H](CCc1ccccc1)C(=O)O)[C@H](C(=O)O)C2`: the Potency entry in test [1], in [2], in [3], in test [6] and in test [5] was “inactive” throughout.

As for `CC(=O)[C@@]1(O)CC[C@H]2[C@@H]3C[C@H](C)C4=CC(=O)CC[C@]4(C)[C@H]3CC[C@@]21C`, the Potency in [1] is 27.6 µM (active); in test [7] it was 0.261 µM (active); in [17], 4.14 µM (active); in test [18] it was 0.827 µM (active); in test [19], 0.414 µM (active). Also, the Potency result in [2], in [3], in test [4], in [6], in [5] and in test [15] was “inactive” in each case. Further, the Potency result in [8], in test [10], in test [11], in [12], in test [14] and in test [16] was “inactive” each time.

With `CCCCNc1ccc(C(=O)OCCN(CC)CC)cc1`, the Potency entry in test [1], in test [2], in [3], in test [4] and in [5] was “inactive” throughout.

Turning to `CNC(=O)c1cnn(-c2nc(N)c3ncn([C@@H]4O[C@H](CO)[C@@H](O)[C@H]4O)c3n2)c1`, the Potency result in test [1], in test [2], in [3], in test [4] and in test [5] was “inactive” in each case.

Take `C#Cc1ccc(-c2ccccc2F)cc1`: the Potency result in [1], in test [2], in test [3], in [4] and in [5] was “inactive” each time.

`CC[C@@]1(O)C(=O)OCc2c1cc1n(c2=O)Cc2c-1nc1ccccc1c2/C=N/OC(C)(C)C`: the Potency was 0.0347 µM (active) in test [1]; 0.668 µM (active) in test [2]; 0.0266 µM (active) in [3]; 0.944 µM (active) in [5]; 0.0414 µM (active) in test [15]; 0.0117 µM (active) in test [7]. For the same compound, the Potency was 0.0052 µM (active) in [17]; 0.0147 µM (active) in [8]; 0.0052 µM (active) in test [10]; 0.0185 µM (active) in [20]; 0.522 µM (active) in [13]; 0.465 µM (active) in [14]. The Potency in test [19] was 0.522 µM (active); in test [16], 0.0165 µM (active). Further, the Potency entry in test [4] was “inactive”.

For the compound `O=C(c1ccco1)N1CCNCC1`, the Potency entry in test [1], in test [2], in [3], in test [4] and in test [5] was “inactive” throughout.

Take `CC1(C)O[C@@H]2C[C@H]3[C@@H]4C[C@H](F)C5=CC(=O)C=C[C@]5(C)[C@@]4(F)[C@@H](O)C[C@]3(C)[C@]2(C(=O)CO)O1`: the Potency result in test [1], in [2], in test [3], in [4] and in [5] was “inactive” throughout.

With `CO/N=C(/C(=O)N[C@@H]1C(=O)N2C(C(=O)OCOC(=O)C(C)(C)C)=C(C)CS[C@H]12)c1csc(N)n1`, the Potency entry in [1], in test [2], in test [3], in test [4] and in [5] was “inactive” each time.

On to `CCOC(=O)O[C@]1(C(=O)OCCl)CC[C@H]2[C@@H]3CCC4=CC(=O)C=C[C@]4(C)[C@H]3[C@@H](O)C[C@@]21C`, for which the Potency result in [1], in test [2], in test [3], in test [4], in [6] and in test [5] was “inactive” throughout. The Potency entry in test [15], in [7], in [8], in test [9], in test [20] and in test [11] was “inactive” each time. Moreover, the Potency result in test [12], in test [13], in [18], in test [14] and in [19] was “inactive” throughout.

As to `c1ccc2occc2c1`, the Potency result in [1], in test [2], in [3], in test [4] and in test [5] was “inactive” throughout.

Consider `COc1c(N2C[C@@H]3CCCN[C@@H]3C2)c(F)cc2c(=O)c(C(=O)O)cn(C3CC3)c12`, for which the Potency result in test [1], in test [2], in test [3], in test [4] and in test [5] was “inactive” in each case.

Consider `CCc1cc2cc(OC)c(OC)cc2c(Cc2ccccc2)n1`, for which the results for the Potency in test [1] and in [13] were 21.9 µM (active) and 18.5 µM (active), respectively. Also, the Potency entry in test [2], in test [3], in [4], in [6], in [5] and in test [15] was “inactive” each time. In addition, the Potency result in test [7], in test [17], in test [9], in test [10], in [11] and in test [12] was “inactive” each time. Further, the Potency entry in test [18], in [14], in [19] and in [16] was “inactive” in each case.

For the compound `O=C(O)c1[nH]n(-c2ccc(S(=O)(=O)O)cc2)c(=O)c1N=Nc1ccc(S(=O)(=O)O)cc1`, the Potency entry in test [1], in test [2], in [3], in test [4] and in test [5] was “inactive” throughout.
